The full list was thinned out, with hits kept by preference.
Pf Dd2 inh = inhibitors of Plasmodium falciparum Dd2 growth. AID 1347417. P. falciparum Dd2 growth, SYBR Green, 72 h. Potency, µM (top dose mostly 28.9 µM), actives largely listed as inhibitors. 4.3% of 120,000 active; active means well fitted inhibition curve with a large enough effect; further: nearly all actives have a fitted effect of over 65% in size
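Infected erythrocytes (Dd2, 0.3% parasitemia, 2.5% hematocrit final) are added to compound in RPMI-1640/Albumax II medium, grown 72 h at 37C in low oxygen, then lysed with saponin/Triton-X containing SYBR Green and read by fluorescence.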
Of the large screens only hits and unclear results are named; the others gave an inactive call.

O=C(O)Cn1nc(N2CCN(c3ccc(F)cc3)CC2)ccc1=O	none
O=C(C1CCCCC1)N1[C@H]2CC[C@@H]1c1cnc(-c3ccc(F)cc3)nc1C2	none
COc1ccc(NC(=O)c2ccc(-c3nnc4ccc(NC(=O)C5CCC5)cn34)cc2)cc1	Pf Dd2 inh 1µM
COc1ccc(-c2nc3scc(CCNC(=O)Cc4ccc(F)cc4)n3n2)cc1	none
Cn1ncc(N2CCCC(CC(=O)NCCc3cccnc3)C2)cc1=O (stereo not drawn)	none
O=C(Cc1ccsc1)N1CCC2(CC1)N=C(c1ccccc1)NO2	none
CCN1CCN(C(=O)c2ccc(-c3nnc4ccc(NC(=O)C5CC5)cn34)cc2)CC1	Pf Dd2 inh 0.447µM
CCOc1ccccc1N1CC(c2nc3ccccc3n2Cc2c(C)cc(C)cc2C)CC1=O (stereo not drawn)	none
COc1cccc(NC(=O)Cn2c(C)cc3nc4n(c(=O)c32)CCCCC4)c1	none
CC(NC(=O)c1cc2n(n1)CC(c1ccc3c(c1)OCO3)OC2)c1ccccc1 (stereo not drawn)	none
COc1cccc(C(=O)NCC2CCCN(Cc3cnn(C)c3C)C2)c1OC (stereo not drawn)	none
FC(F)(F)c1cccc(Nc2ncc(-c3cccnc3)c3c2OCC3)c1	Pf Dd2 inh 8.9µM
COCCn1c(C)cc(C(=O)N2[C@H]3CC[C@@H]2c2cnc(-c4ccc(F)cc4)nc2C3)c1C	Pf Dd2 inh 11µM
CC(C)CCN1CCNC(=O)C1CC(=O)N(C)Cc1nc2ccccc2[nH]1 (stereo not drawn)	none
COc1ccc(-c2nc3c(c(=O)[nH]2)CCN(C(=O)CSc2ccccc2)C3)cc1	Pf Dd2 inh 4.5µM
CN(Cc1ccccc1)c1ncccc1CNc1ccc(C#N)cn1	none
Cc1n[nH]c(C)c1CNC(=O)CCC[C@@H]1[C@H]2CCCN3CCC[C@@H](CN1Cc1ccccc1)[C@@H]23	none
O=C(NC1CCCCC1)N1CCCC(Cn2cnc3cccnc32)C1 (stereo not drawn)	none
Cc1ncc2c(n1)C[C@@H]1CC[C@H]2N1C(=O)NC(C)(C)C	none
COc1ccc(-c2noc([C@@H](C)NC(=O)c3cc(C)n(C)n3)c2C(=O)O)cc1	none
O=C(NCCCc1ccccc1)C1CN(Cc2ccccc2)C(=O)N1 (stereo not drawn)	none
COc1ccc(OC)c(S(=O)(=O)NC[C@H]2C[C@@H]3CCN2C[C@@H]3c2cc(-c3ccco3)nc(C)n2)c1	none
COc1ccc(NC(=O)OC[C@H]2C[C@@H]3CCN2C[C@@H]3c2cc(-c3ccccc3OC)nn2C)cc1	none
Cn1c(=O)c2c(-c3cccc(Br)c3)n(CCO)cc2n(C)c1=O	none
CCCn1c2ccccc2c2cnn(CC(=O)NCCCN3CCCCC3)c(=O)c21	none
Cc1ccc(C(C)C)c(OCC(=O)Nc2nc3c(s2)CCCC3)c1	none
C#CCNC(=O)C1CCc2nnc(C3CCN(C(=O)c4ccc(Cl)cc4Cl)CC3)n21 (stereo not drawn)	none
Cc1ccccc1-n1nc(C)c(CCC(=O)NCC(C)C)c1Oc1cccc(F)c1	none
COc1ccc2[nH]cc(CCNC(=O)Nc3ccc(F)cc3)c2c1	none
COc1cc(=O)n2c(c1C(=O)Nc1ccccc1F)CCCC2	none
CN1CCN(C(CN)C2CCCCC2)CC1 (stereo not drawn)	Pf Dd2 inh 28µM
CC1=C[C@@H](CNC(=O)CCCC(=O)O)[C@H](C(C)C)C[C@H]1Cc1nc2ccc(Cl)cc2[nH]1	none
CN(C(=O)c1ccc(Cl)s1)C1CCc2nn(CC3CC3)c(=O)n2CC1 (stereo not drawn)	none
O=C(c1ccc(C(F)(F)F)cc1)N1CCC2(CC1)C(=NC1CCCC1)NC(=O)N2c1cccnc1	none
O=C(CCc1c[nH]c2ccccc12)NC1CCc2nn(CC3CC3)c(=O)n2CC1 (stereo not drawn)	none
O=C(Nc1ccc(-c2nnc3n2CCCC3)cc1)C1CCCCC1	none
CC(C)n1cc(C(=O)N2CCCC(c3nnc(Cn4ccnc4)n3C)C2)cn1 (stereo not drawn)	none
COc1cccc([C@@H]2CCN(Cc3[nH]c4ccccc4c3C)C[C@H]2O)c1	Pf Dd2 inh 0.89µM
COc1ccc(-c2nn(-c3ccccc3)cc2CN2CCCC(CO)C2)c(F)c1 (stereo not drawn)	Pf Dd2 inh 8.9µM
COc1ccc(-c2nc3scc(CCNS(=O)(=O)c4ccc(Oc5ccccc5)cc4)n3n2)cc1	none
Cc1nc2c(C(=O)NC(C)c3ccccc3)cnn2c(C)c1Cc1ccccc1 (stereo not drawn)	Pf Dd2 inh 8.9µM
Cc1ccc(C)c(Cn2c(C(C)NC(=O)c3ccccc3)nc3ccccc32)c1 (stereo not drawn)	none
C#CCOc1ccc(-c2nnc(Nc3ccc(NC(C)=O)cc3)c3ccccc23)cc1	none
CCNC(=O)NC1CC(=O)N(Cc2ccccc2C(F)(F)F)C1 (stereo not drawn)	none
CC(C)c1cc(NCCc2nc(N)cc(=O)[nH]2)n2nccc2n1	none
COCCCNC(=O)[C@H]1CN(Cc2ccccc2)C[C@H]1C(=O)O	none
CCO[C@H]1CN(Cc2cnc(SCc3ccccc3)nc2)C[C@@H]1O	none
CCOc1ccc(CN2C(=O)c3ccccc3Sc3ccc(C(=O)NCCCN4CCOCC4)cc32)cc1	none
O=C(Nc1ccc2nnc(-c3ccc(C(=O)N4CCSCC4)cc3)n2c1)C1CCC1	Pf Dd2 inh 2.24µM
COc1ccc(C(C)NC(=O)CN2C(=O)NC3(CCC(C)CC3)C2=O)cc1 (stereo not drawn)	none
Cc1ccc(C(=O)N2CCC3(CC2)C(=O)NCN3Cc2ccc(Cl)cc2)cc1	none
CCc1nccn1CC(=O)NC(C)c1cnn(-c2ccccc2C)c1C (stereo not drawn)	none
Cc1nc(N2CCC(NC(=O)c3ccsc3)CC2)cc(C(F)(F)F)n1	none
CCN1C(=O)C2(CCN(C(=O)c3c(C)noc3C)CC2)c2ccccc21	Pf Dd2 inh 3.5µM
CC1=C[C@@H](CN)[C@H](C(C)C)C[C@H]1Cc1nc2ccc(C)cc2[nH]1	Pf Dd2 inh 10µM
O=C(Nc1ccc(C2(C(=O)NCc3ccc(F)c(Cl)c3)CCC2)cc1)C1CC1	none
Cc1ncc(C(=O)NCc2cc3n(n2)CCCN(C2CCCCC2)C3)s1	none
C[S+](=O)([O-])N1CC2(CCN(C(=O)CCC(=O)O)C2)Cc2ccccc21 (stereo not drawn)	none
CCC(=O)Nc1ccc2nnc(-c3ccc(C(=O)Nc4ccc5c(c4)OCCO5)cc3)n2c1	Pf Dd2 inh 0.282µM
O=C1NC[C@H]2CN(CCCc3ccccc3)CCN12	none
O=c1[nH]c(C2CCCN(Cc3cccc4ccccc34)C2)nn1-c1ccc(Cl)cc1 (stereo not drawn)	none
CCC(O)c1cc2n(n1)CCN(Cc1nccn1Cc1ccccc1)C2 (stereo not drawn)	none
COc1ccc(CNC(=O)CN2C(=O)NC(c3ccccc3Cl)C3=C2COC3=O)cc1 (stereo not drawn)	none
CN(Cc1ccccc1)C(=O)C1CC(=O)N(c2n[nH]c3cc(Br)ccc23)C1 (stereo not drawn)	none
O=C(NC1CCCC1)N[C@@H]1C[C@H](Cn2cc(C3CC3)nn2)[C@@H](O)[C@H]1O	none
Cn1cc(-c2ccc3c(n2)CN(Cc2ccccc2)C(=O)CO3)cn1	none
C[S+](=O)([O-])N1CC2(CCN(C3COC3)CC2)Cc2ccccc21	none
O=C(NCc1ccco1)N1CC(c2noc(C3CCCN3CC3CC3)n2)C1 (stereo not drawn)	none
COc1ccc(C(=O)N2[C@H]3CC[C@@H]2c2cnc(-c4ccc(F)cc4)nc2C3)cc1F	none
